The supplement of paper PMC10849652
Targets with a hit are over-represented here; the source holds about 7,900 in all. About 0.6% of all pairs of compound and target were hits. Unmarked numbers belong to inactive results.

Assays:
Assay in all cases: log2 fold change, soluble protein after heating vs DMSO (PISA); higher = thermal stabilisation; K562 cells, 10 uM, 30 min; active = over 0.2 and 3.5 SD of the protein, either way, in both replicates (recomputed)
[1] = compound: CS(=O)(=O)c1ccc(-c2cnc(N)c(C(=O)Nc3ccccc3)n2)cc1
Outline: (§1)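 Soluble protein was defined as the supernatant after 21,000xg for 90 min. It came from K562 cells at 2×10^6 cells/mL given 10 μM compound for 30 min, heated in aliquots for 3 min across 48°C-58°C, pooled, and extracted in PBS with 0.5% NP-40 at 4°C, and was quantified by TMTpro 16plex LC-MS/MS with equalised channel sums. Thermal stability against control samples, from duplicates, is reported as log2 fold change.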

[2] = compound: C[C@@H](Oc1cc(-c2cnn(C3CCNCC3)c2)cnc1N)c1c(Cl)ccc(F)c1Cl [crizotinib]
Outline: as §1

[3] = compound: C[C@@H]1COCCN1C2=NC(=NC(=C2)C3(CC3)S(=O)(=O)C)C4=C5C=CNC5=CC=C4
Outline: as §1

[4] = compound: C[C@H](C1=CC=C(C=C1)C(=O)NC2=C3C=CNC3=NC=C2)N
Outline: as §1

[5] = compound: C[C@H](Nc1ncnc2nc[nH]c12)c1cc2cccc(Cl)c2c(=O)n1-c1ccccc1 [duvelisib]
Outline: as §1

[6] = compound: Cc1cc(Nc2cc(CN3CCOCC3)c3nc(C)c(Cc4ccc(Cl)cc4F)n3n2)n[nH]1 [gandotinib]
Outline: as §1

[7] = compound: Cc1cc(Nc2cc(N3CCN(C)CC3)nc(Sc3ccc(NC(=O)C4CC4)cc3)n2)n[nH]1 [tozasertib]
Outline: as §1

[8] = compound: Cc1cc(SCc2sc(-c3ccc(C(F)(F)F)cc3)nc2C)ccc1OCC(=O)O
Outline: as §1

[9] = compound: Cc1ccc(-n2nc(C(C)(C)C)cc2NC(=O)Nc2ccc(OCCN3CCOCC3)c3ccccc23)cc1 [doramapimod]
Outline: as §1

[10] = compound: Cc1ccc(C(=O)N(CCCN)[C@@H](c2nc3cc(Cl)ccc3c(=O)n2Cc2ccccc2)C(C)C)cc1 [ispinesib]
Outline: as §1

[11] = compound: Cc1ccc(NC(=O)c2ccc(CN3CC[C@H](N(C)C)C3)c(C(F)(F)F)c2)cc1Nc1nccc(-c2cncnc2)n1 [bafetinib]
Outline: as §1

[12] = compound: Cc1cccc(CC(=O)N2CCc3c2ccc(-c2cn(C)c4ncnc(N)c24)c3F)n1
Outline: as §1

[13] = compound: Cc1cn(-c2cc(NC(=O)c3ccc(C)c(Nc4nccc(-c5cccnc5)n4)c3)cc(C(F)(F)F)c2)cn1 [nilotinib]
Outline: as §1

[14] = compound: Cc1nc(Nc2n[nH]c3c2CN(C(=O)N[C@H](CN(C)C)c2ccccc2)C3(C)C)c2sccc2n1
Outline: as §1

[15] = compound: Cc1nc(Nc2ncc(C(=O)Nc3c(C)cccc3Cl)s2)cc(N2CCN(CCO)CC2)n1 [dasatinib]
Outline: as §1

[16] = compound: Cc1ncc(-c2ccnc(Nc3ccc(S(C)(=O)=O)cc3)n2)n1C(C)C
Outline: as §1

[17] = compound: Cn1cc(-c2ccc3c(c2)CCN3C(=O)Cc2cccc(C(F)(F)F)c2)c2c(N)ncnc21
Outline: as §1

[18] = compound: Cn1cc(-c2ccc3nnc(C(F)(F)c4ccc5ncccc5c4)n3n2)cn1
Outline: as §1

[19] = compound: Cn1cncc1[C@@](N)(c1ccc(Cl)cc1)c1ccc2c(c1)c(-c1cccc(Cl)c1)cc(=O)n2C [tipifarnib]
Outline: as §1

[20] = compound: FC(F)(F)c1ccc(/C=C/c2nc(COc3ccc(CCCCn4ccnn4)cc3)co2)cc1 [mubritinib]
Outline: as §1

UniProt P53609, sequence (P53609 whole entry, looked up): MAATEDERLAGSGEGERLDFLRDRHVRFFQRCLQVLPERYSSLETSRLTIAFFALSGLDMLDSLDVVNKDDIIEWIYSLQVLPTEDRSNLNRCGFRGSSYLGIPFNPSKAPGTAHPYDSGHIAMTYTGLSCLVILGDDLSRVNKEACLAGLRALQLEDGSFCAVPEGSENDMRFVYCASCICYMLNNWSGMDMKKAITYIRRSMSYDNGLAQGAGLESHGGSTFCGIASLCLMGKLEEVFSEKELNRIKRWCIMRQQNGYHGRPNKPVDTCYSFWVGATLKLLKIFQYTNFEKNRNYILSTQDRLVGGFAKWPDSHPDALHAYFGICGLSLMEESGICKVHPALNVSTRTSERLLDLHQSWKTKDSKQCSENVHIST
UniProt O60256, sequence (O60256 whole entry, looked up): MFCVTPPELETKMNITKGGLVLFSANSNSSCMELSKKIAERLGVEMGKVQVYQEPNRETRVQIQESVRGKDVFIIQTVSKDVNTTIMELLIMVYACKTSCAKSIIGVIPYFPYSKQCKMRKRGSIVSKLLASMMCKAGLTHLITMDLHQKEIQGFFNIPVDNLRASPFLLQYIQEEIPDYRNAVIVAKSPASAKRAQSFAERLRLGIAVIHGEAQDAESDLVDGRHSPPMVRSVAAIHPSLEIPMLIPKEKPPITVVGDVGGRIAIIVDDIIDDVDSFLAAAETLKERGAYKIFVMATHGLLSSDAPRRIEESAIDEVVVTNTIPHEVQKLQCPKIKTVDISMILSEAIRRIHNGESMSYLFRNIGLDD
UniProt P62333, sequence (P62333 whole entry, looked up): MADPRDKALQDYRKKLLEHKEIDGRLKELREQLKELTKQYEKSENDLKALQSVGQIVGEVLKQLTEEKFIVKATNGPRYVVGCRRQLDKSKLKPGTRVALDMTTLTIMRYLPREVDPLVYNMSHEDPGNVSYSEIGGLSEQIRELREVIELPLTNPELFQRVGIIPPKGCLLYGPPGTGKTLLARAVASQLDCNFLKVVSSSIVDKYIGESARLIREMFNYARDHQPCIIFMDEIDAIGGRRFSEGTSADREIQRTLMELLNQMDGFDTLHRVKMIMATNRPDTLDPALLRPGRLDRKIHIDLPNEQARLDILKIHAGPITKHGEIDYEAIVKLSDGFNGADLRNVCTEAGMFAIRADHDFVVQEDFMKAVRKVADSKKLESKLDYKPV
UniProt Q96KB5, sequence (Q96KB5 whole entry, looked up): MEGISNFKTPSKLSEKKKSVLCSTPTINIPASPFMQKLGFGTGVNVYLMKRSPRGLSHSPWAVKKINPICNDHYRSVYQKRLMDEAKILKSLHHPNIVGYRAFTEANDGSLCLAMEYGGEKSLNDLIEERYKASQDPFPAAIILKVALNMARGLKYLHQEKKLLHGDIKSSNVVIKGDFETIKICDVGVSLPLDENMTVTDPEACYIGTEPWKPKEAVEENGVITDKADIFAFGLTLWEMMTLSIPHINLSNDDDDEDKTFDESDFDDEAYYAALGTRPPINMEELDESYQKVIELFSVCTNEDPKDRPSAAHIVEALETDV
UniProt Q13523, sequence (Q13523 whole entry, looked up): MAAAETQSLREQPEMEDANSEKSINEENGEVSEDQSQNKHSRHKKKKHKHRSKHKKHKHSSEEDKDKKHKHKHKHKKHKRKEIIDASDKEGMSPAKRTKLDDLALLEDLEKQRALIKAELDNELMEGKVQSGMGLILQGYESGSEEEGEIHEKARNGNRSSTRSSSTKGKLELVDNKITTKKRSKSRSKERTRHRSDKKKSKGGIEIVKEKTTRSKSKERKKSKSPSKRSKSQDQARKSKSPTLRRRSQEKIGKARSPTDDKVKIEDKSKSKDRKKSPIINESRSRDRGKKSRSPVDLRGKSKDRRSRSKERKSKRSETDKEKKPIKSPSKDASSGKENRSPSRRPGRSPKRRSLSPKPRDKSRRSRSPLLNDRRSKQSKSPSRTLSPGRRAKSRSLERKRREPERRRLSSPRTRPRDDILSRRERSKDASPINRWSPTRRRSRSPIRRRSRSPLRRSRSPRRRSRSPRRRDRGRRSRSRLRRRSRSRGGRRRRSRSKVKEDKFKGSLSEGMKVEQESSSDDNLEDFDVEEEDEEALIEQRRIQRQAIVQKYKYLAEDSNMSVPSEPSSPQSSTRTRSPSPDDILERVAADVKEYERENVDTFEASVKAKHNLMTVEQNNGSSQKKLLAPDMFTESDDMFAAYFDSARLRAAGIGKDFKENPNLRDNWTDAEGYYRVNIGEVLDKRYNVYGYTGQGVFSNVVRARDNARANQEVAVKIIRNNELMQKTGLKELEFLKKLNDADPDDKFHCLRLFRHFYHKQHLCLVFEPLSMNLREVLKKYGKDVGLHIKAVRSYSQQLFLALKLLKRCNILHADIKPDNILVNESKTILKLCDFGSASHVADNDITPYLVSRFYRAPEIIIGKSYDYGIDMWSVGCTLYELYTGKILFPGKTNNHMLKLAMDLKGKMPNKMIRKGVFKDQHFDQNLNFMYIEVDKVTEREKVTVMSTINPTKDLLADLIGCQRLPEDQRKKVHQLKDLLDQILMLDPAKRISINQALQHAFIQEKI
UniProt O95997, sequence (O95997 whole entry, looked up): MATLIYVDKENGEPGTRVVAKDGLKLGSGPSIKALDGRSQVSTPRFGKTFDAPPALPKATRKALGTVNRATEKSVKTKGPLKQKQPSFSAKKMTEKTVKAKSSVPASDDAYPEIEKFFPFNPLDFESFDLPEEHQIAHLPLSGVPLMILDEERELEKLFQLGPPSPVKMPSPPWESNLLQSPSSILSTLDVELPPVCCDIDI
UniProt Q8TBX8, sequence (Q8TBX8 whole entry, looked up): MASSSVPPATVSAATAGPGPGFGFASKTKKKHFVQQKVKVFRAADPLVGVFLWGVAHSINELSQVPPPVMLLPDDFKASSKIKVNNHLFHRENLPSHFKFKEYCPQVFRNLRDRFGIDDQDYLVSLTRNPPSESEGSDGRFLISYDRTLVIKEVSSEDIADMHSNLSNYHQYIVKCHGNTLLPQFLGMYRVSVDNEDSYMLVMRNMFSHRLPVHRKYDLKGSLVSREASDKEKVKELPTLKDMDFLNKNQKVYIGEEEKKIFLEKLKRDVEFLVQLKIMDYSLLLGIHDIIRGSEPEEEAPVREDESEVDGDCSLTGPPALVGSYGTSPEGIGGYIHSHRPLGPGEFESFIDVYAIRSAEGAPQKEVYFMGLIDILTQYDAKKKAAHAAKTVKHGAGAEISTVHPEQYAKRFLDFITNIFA
UniProt Q92968, sequence (Q92968 whole entry, looked up): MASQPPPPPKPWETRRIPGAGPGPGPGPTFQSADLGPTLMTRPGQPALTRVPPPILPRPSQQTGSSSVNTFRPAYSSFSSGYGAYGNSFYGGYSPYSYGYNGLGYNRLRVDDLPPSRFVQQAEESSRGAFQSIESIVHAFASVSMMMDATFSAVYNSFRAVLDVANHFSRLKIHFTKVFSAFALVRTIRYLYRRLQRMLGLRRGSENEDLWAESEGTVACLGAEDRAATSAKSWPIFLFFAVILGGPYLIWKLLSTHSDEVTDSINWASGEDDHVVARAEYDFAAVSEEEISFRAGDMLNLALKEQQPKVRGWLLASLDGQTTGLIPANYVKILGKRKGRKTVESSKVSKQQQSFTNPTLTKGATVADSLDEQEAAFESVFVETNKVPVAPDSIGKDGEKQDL
UniProt Q13200, sequence (Q13200 whole entry, looked up): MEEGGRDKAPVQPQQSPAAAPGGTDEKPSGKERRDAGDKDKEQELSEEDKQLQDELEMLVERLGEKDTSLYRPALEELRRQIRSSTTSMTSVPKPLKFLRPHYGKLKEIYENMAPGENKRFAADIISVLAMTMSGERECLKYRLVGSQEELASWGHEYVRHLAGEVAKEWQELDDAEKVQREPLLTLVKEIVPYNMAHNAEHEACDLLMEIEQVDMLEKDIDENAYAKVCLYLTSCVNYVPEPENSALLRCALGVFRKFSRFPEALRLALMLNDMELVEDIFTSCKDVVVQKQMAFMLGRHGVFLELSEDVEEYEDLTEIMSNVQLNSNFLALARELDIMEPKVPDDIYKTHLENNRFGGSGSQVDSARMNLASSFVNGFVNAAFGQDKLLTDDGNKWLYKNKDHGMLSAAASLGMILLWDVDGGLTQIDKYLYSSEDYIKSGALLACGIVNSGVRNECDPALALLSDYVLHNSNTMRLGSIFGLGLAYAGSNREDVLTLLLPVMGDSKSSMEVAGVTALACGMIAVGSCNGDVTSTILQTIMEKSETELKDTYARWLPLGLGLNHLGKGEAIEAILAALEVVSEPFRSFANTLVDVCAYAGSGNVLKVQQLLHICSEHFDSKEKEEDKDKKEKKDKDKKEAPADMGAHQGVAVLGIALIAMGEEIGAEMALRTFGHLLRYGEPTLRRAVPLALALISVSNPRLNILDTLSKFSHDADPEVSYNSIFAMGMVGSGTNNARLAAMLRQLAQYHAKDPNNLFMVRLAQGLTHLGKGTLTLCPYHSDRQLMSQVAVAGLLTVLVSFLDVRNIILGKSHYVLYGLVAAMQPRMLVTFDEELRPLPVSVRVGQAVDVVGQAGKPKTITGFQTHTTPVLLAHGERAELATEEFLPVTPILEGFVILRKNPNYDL
UniProt O75439, sequence (O75439 whole entry, looked up): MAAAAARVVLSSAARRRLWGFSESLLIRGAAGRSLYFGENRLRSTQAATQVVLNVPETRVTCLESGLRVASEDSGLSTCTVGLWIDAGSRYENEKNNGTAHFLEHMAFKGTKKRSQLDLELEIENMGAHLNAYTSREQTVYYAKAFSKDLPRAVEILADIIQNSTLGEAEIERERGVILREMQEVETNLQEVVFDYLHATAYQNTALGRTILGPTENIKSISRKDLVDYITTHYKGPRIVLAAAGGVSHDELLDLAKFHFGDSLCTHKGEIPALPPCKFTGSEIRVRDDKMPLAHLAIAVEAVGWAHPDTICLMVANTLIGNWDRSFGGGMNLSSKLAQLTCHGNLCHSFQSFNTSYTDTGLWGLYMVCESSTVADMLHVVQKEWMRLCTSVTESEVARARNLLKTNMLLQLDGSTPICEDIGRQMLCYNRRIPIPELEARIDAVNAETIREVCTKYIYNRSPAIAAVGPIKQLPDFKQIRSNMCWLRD

| Target | log2 fold change [1] | log2 fold change [2] | log2 fold change [3] | log2 fold change [4] | log2 fold change [5] | log2 fold change [6] | log2 fold change [7] | log2 fold change [8] | log2 fold change [9] | log2 fold change [10] | log2 fold change [11] | log2 fold change [12] | log2 fold change [13] | log2 fold change [14] | log2 fold change [15] | log2 fold change [16] | log2 fold change [17] | log2 fold change [18] | log2 fold change [19] | log2 fold change [20] |
| --- | --- | --- | --- | --- | --- | --- | --- | --- | --- | --- | --- | --- | --- | --- | --- | --- | --- | --- | --- | --- |
| PIP4K2C (UniProt Q8TBX8) | 1.06 (active) | -0.058 | 0.042 | 0.063 | 0.047 | 0.033 | 0.018 | 0.057 | -0.044 | 0.009 | 0.663 | -0.112 | 0.354 | 0.053 | -0.042 | 1.25 (active) | 0.144 | 0.568 | -0.07 | -0.084 |
| PIP4K2A (UniProt P48426) | 0.411 (active) | -0.032 | 0.027 | 0.013 | -0.126 | -0.084 | -0.007 | 0.042 | 0.026 | -0.052 | 0.283 | 0.103 | 0.077 | 0.065 | 0.048 | 0.588 (active) | 0.037 | 0.181 | -0.081 | -0.06 |
| PRPF4B (UniProt Q13523) | 0.024 | -0.006 | -0.025 | -0.089 | -0.081 | 0.007 | 0.062 | 0.01 | 0.044 | 0.082 | 0.188 | -0.096 | 0.153 | -0.626 (active) | 0.081 | -0.163 | 0.005 | -0.056 | 0.117 | 0.069 |
| PCLAF (UniProt Q15004) | -0.175 | 0.027 | -0.19 | 0.052 | -0.022 | -0.07 | -0.03 | -0.097 | 0.022 | 0.079 | -0.015 | -0.1 | -0.027 | 0.105 | 0.065 | -0.081 | -0.112 | -0.069 | -0.019 | -0.095 |
| PRPF38B (UniProt Q5VTL8) | -0.051 | -0.026 | 0.058 | -0.269 (active) | 0.023 | 0.001 | -0.022 | -0.002 | 0.005 | 0.193 | -0.016 | -0.015 | 0.049 | -1.9 (active) | -0.022 | -0.008 | 0.012 | -0.04 | -0.067 | 0.004 |
| PGGT1B (UniProt P53609) | 0.093 | 0.04 | 0.002 | -0.05 | 0.046 | -0.011 | 0.006 | -0.143 | -0.028 | 0.043 | -0.069 | -0.024 | -0.007 | -0.059 | 0.075 | 0.009 | -0.027 | 0.004 | 0.134 | 0.062 |
| PRPSAP2 (UniProt O60256) | 0 | 0.01 | 0.112 | -0.016 | -0.013 | 0.114 | 0.038 | 0.023 | -0.007 | 0.012 | -0.034 | 0.124 | -0.024 | 0.064 | -0.028 | -0.005 | -0.037 | -0.018 | 0.023 | -0.008 |
| PEX13 (UniProt Q92968) | -0.005 | -0.146 | 0.034 | -0.047 | 0.078 | -0.143 | -0.163 | -0.016 | 0.056 | -0.026 | -0.159 | 0.106 | -0.046 | 0 | 0.014 | 0.035 | -0.071 | -0.075 | -0.027 | 0.042 |
| PTTG1 (UniProt O95997) | -0.093 | -0.012 | -0.085 | -0.044 | 0.068 | -0.108 | -0.015 | 0.021 | 0.076 | -0.034 | 0.062 | 0.021 | -0.025 | -0.011 | 0.031 | -0.116 | 0.024 | -0.066 | -0.013 | 0.033 |
| PSMD2 (UniProt Q13200) | 0.017 | 0.019 | -0.063 | 0.075 | -0.064 | 0.015 | 0.023 | 0.004 | 0.021 | -0.017 | 0.079 | 0 | -0.031 | 0.061 | 0.031 | -0.005 | -0.12 | -0.006 | 0.07 | -0.038 |
| PFAS (UniProt O15067) | -0.062 | 0.124 | 0.014 | 0 | -0.026 | -0.152 | -0.132 | 0.081 | -0.018 | 0.128 | 0.033 | 0.311 | -0.359 (active) | -0.113 | -0.003 | 0.059 | 0.341 (active) | 0.06 | 0.018 | 0.52 (active) |
| PCBP1 (UniProt Q15365) | 0.012 | 0 | 0.094 | -0.012 | 0.042 | -0.12 | 0.047 | 0.07 | -0.016 | 0.028 | -0.007 | 0.033 | -0.057 | -0.086 | -0.111 | -0.026 | 0.064 | -0.004 | -0.119 | -0.011 |
| PBK (UniProt Q96KB5) | 0.048 | -0.046 | 0.051 | 0.134 | 0.006 | -0.136 | 0.109 | 0.157 | 0.015 | -0.066 | 0.064 | 0.064 | -0.053 | -0.152 | -0.084 | 0.078 | -0.004 | 0.059 | -0.067 | -0.06 |
| PSMC6 (UniProt P62333) | 0.032 | 0.022 | -0.047 | 0.116 | -0.033 | 0.054 | 0.031 | -0.002 | 0.021 | 0.007 | 0.069 | 0.008 | -0.029 | 0.069 | 0.039 | -0.02 | -0.068 | 0.002 | 0.104 | -0.048 |
| PMPCB (UniProt O75439) | 0.012 | 0.015 | 0.054 | -0.081 | 0.055 | -0.096 | -0.019 | -0.019 | 0.009 | -0.034 | 0.035 | 0.025 | -0.054 | 0.089 | 0.098 | -0.04 | 0.105 | 0.046 | 0.269 (active) | 0.053 |
| PPIL4 (UniProt Q8WUA2) | -0.022 | -0.013 | 0.027 | -0.01 | 0.025 | 0 | -0.026 | 0.021 | 0.019 | -0.017 | -0.001 | 0.002 | 0.002 | -0.483 (active) | -0.065 | -0.113 | -0.031 | -0.018 | -0.01 | 0.005 |
